The source of these data is PubChem BioAssay AID2685 (National Center for Advancing Translational Sciences (NCATS), 2010).

SMILES strings stand for the structures. Among all 320,000 compounds or so, about 2,100 (0.66%) were called active. Not shown: some 53% with an inconclusive outcome. The sample holds actives, similar compounds and a random draw of the others, so the mix is not that of the screen. Calls come from the whole dose curve; as a rule, active = well fitted inhibition curve with a large enough effect in the signal ratio, with a control signal flat (not every such curve was filed as active); inconclusive = small, poorly fitted or top-dose-only effect, or effect the other way, or a change in a side signal; inactive = flat fitted curve, though single readings scatter; the % refers to the signal ratio.
Potency is the fitted concentration of half-maximal effect.

The assay is described as follows: qHTS Assay for Lipid Storage Modulators in Drosophila S3 Cells.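 For cell number change: cells counted by Cell Tracker Red CMTPX staining in the red channel.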 Particulars: BODIPY lipid droplet fluorescence, 18-24 h, cells fed with added oleic acid; cell number change: measured here: cell count max response; series mostly up to 46.1 µM. The essentials: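 Drosophila S3 cells got compounds at several concentrations plus oleic acid (400 uM solution). Laser-scanning cytometry with 488 nm excitation read lipid droplets at 500-530 nm and cells at 575-640 nm. Percent activity was relative to 20 uM Triacsin C.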
Turning to `COc1ccnc(Oc2cc(Cl)cc(Cl)c2)c1C#N`, the Potency entry is “inactive” and the cell number change worked out at 16.7%.

Regarding `O=C(Cn1nnc2ccccc21)c1ccc([N+](=O)[O-])cc1`, the Potency result is “inactive” and the cell number change is 9.12%.

Consider `O=S(=O)(NCC(c1ccccc1)N1CCC(O)CC1)c1ccc(Cl)cc1` (stereo not given), for which the Potency entry is “inactive”.

`CCC(=O)Nc1nc(C)c(-c2csc(Nc3cccc(C(=O)O)c3)n2)s1`: the Potency entry was “inactive” and the cell number change came to 10.2%.

As to `CC(=O)N1CCN(S(=O)(=O)c2cccc(C(=O)OCN3C(=O)c4ccccc4C3=O)c2)CC1`, the Potency entry is “inactive” and the cell number change stood at 22.4%.

Regarding `O=C(/C=C/c1ccc([N+](=O)[O-])cc1)c1ccco1`, the Potency result is “inactive” and the cell number change was -5.18%.

Turning to `Cc1cccc(N(C)S(=O)(=O)c2c[nH]c3ccc([N+](=O)[O-])cc23)c1`, the Potency was 2.59 µM (active) and the cell number change is -6.19%.

As for `O=C(O)c1ccc(-c2nnc(-c3cccc(Br)c3)o2)cc1`, the Potency result was “inactive” and the cell number change was 12.2%.

As for `COc1ccc(N(C)S(=O)(=O)c2cccc(C(=O)Nc3nnc(C)s3)c2)cc1`, the Potency entry is “inactive” and the cell number change is -20.6%.

Take `COc1ccc(C(=O)N/N=C(\C)CC(=O)Nc2ccc3c(c2)OCCO3)c(OC)c1`: the Potency result was “inactive” and the cell number change worked out at 14.3%.

Take `CSc1cccc(NC(=O)C(C)NS(=O)(=O)c2ccc(F)cc2)c1` (stereo not given): the Potency entry is “inactive”.

For the compound `O=C(c1cc(COc2ccc3ncccc3c2)on1)N1CCCC1`, the Potency is 7.31 µM (active) and the cell number change is -24%.

Regarding `CN(C)S(=O)(=O)Nc1cc(F)cc(F)c1`, the Potency result was “inactive” and the cell number change was determined as -8.31%.

On to `COc1ccccc1C(C)NC(=O)c1cc(=O)[nH]c2ccccc12` (stereo not given), for which the Potency result is “inactive” and the cell number change is -5.13%.

`COc1ccc(NC2CCCN(C(=O)CSc3ccncc3)C2)cc1` (stereo not given): the Potency is 0.231 µM (active) and the cell number change is -29%.

For the compound `COCc1cc(CN2CCN(Cc3ccsc3)C(CCO)C2)ccc1OC` (stereo not given), the Potency entry is “inactive” and the cell number change was 9.7%.

With `COc1cccc(-c2cc(C(=O)NCC3CCCO3)c3ccccc3n2)c1` (stereo not given), the Potency result was “inactive”.

With `Cc1nnsc1S(=O)c1ccccc1Cl` (stereo not given), the Potency entry was “inactive” and the cell number change turned out to be -9.44%.

As for `CN(C)c1nc(NCc2ccccc2)nc(N/N=C/c2ccc(Cl)cc2Cl)n1`, the Potency result is “inactive” and the cell number change is -26.7%.

On to `COc1cc2c(cc1OC)CN(c1ccc3ccccc3n1)CC2`, for which the Potency is 14.6 µM (active) and the cell number change was -10.9%.

As for `Cc1cc(C)c(C#N)c(SCCN2CCCCC2)n1`, the Potency entry is “inactive” and the cell number change was -24.3%.

For `CCN1CCc2nc(NC(=O)C(c3ccccc3)c3ccccc3)sc2C1`, the Potency is 20.6 µM (active) and the cell number change was -8.16%.

Regarding `Cc1cc(Cl)c2oc(C(=O)N(C)CCc3cnn(C)c3)c(C)c2c1`, the Potency result was “inactive” and the cell number change was -0.298%.

Turning to `O=C(c1c(F)cccc1F)N1CCCC1`, the Potency entry is “inactive” and the cell number change came to 7.6%.
